Assay outcomes (PubChem)
Shown is part of a subset that was picked to be rich in hits.
HIV RNase H inh-1 – HIV-1 RT RNase H inhibitors, primary screen, biochemical, fluorescence; Gag-Pol polyprotein (Human immunodeficiency virus type 1 group M subtype B (isolate …; RT-RNase H RNA/DNA duplex cleavage; inhibition, % at 10 µM; 65,000 compounds, 1.9% hits; AID 565, 2006; in the data active = inhibition above about 50%
HIV RNase H inh-2 – HIV-1 RT RNase H inhibitors, retest, confirmation, biochemical; 1,000 compounds, 39% hits; shares compounds with HIV RNase H inh-1; Recombinant RT RNase H, fluorescent RNA/DNA duplex cleavage; AID 651, 2007; inhibition, % at 10 µM; in the data active = inhibition above about 48%
Numbers without * were called inactive.

SMILES	HIV RNase H inh-1	others
CC(C)(C)C1=Nn2c(nnc2-c2n[nH]c3c2CCC3)SC1	53*	HIV RNase H inh-2=35
COc1ccc(C)cc1S(=O)(=O)N(CC(=O)O)c1ccc(F)cc1	-5
CCC(C(=O)NC1CCCCC1)N(CC1CCCO1)C(=O)CNS(=O)(=O)c1ccc(OC)cc1 (stereo not given)	-5
O=C(Nc1ccc(-c2nc3ccccc3[nH]2)cc1)c1ccco1	-10
COc1cc2cc(C(c3nnnn3C3CCCCC3)N(C)C3CCCCC3)c(=O)[nH]c2cc1OC (stereo not given)	2
O=S(=O)(CCN(CCS(=O)(=O)C(F)(F)F)CC1CCCO1)C(F)(F)F (stereo not given)	13
O=C(CSc1nnc(NC(=O)c2ccco2)s1)NC1CCCCC1	6
CC(C)(C)c1nnc2sc(SCC(=O)c3ccccc3)nn2c1=O	-3
Cc1ccc(N2C(=O)SC(N(CC(=O)O)c3cccc(C)c3)C2=O)cc1 (stereo not given)	11
COC(=O)C1=C(N)Oc2cc(C)n(Cc3cccnc3)c(=O)c2C1c1cccc(OC)c1OC (stereo not given)	-13
Cc1nn(-c2ccc(F)cc2)c2c1cc(C#N)c1nc3ccccc3n12	42
O=C1C(=O)N(CCCn2ccnc2)C(c2cccnc2)/C1=C(/O)c1ccc(Cl)cc1 (stereo not given)	-5
CSc1nnc2c(n1)OC(C1CC=C(C)CC1)Nc1ccccc1-2 (stereo not given)	1
Cc1nc2sc3c(c2c(=O)[nH]1)CCC3	-8
COCCn1c(=NC(=O)CSCC(=O)Nc2cc(C)on2)sc2cc(C(=O)OC)ccc21	-2
COc1ccc(CCC(=O)NCCc2cn3c(C)csc3n2)cc1	-4
c1ccc(Cn2nnc3c(N4CCC5(CC4)OCCO5)ncnc32)cc1	-23
Cc1cccc(Cn2c(=O)c3c(nc4n3CCCN4Cc3ccccc3)n(C)c2=O)c1	-1
Cc1ccc(-c2cc(C(F)F)n3ncc(C(=O)NCc4ccco4)c3n2)cc1	70*	HIV RNase H inh-2=74*
CCOc1ccccc1-c1nc(SCC(=O)O)n[nH]1	-11
Cc1ccc(-c2noc(CCC(=O)NCCN3CCc4ccccc4C3)n2)cc1	-6
Cc1cccc(NC(=O)c2ccccc2Br)n1	63*	HIV RNase H inh-2=20
CS(=O)(=O)N1CCN(C(=O)c2ccccc2F)CC1	-10
Cc1ccc(C)c(NC(=O)C2CC(O)CN2C(=O)OC(C)(C)C)c1 (stereo not given)	-11
Cc1ccc(C(N)=S)c(C)c1	-8
CCC(=O)Nc1sccc1C(=O)OC	-11
CCn1c2ccccc2c2nc3cc(S(=O)(=O)N4CCOCC4)ccc3nc21	98*	HIV RNase H inh-2=52*
O=C(O)c1ccc(Cl)c(NC(=O)C2CCCN2S(=O)(=O)c2cccc3nsnc23)c1 (stereo not given)	-1
Cc1nn(C(=O)CCCC(=O)n2nc(C)c(Cl)c2C)c(C)c1Cl	7
O=C(c1ccco1)N1CCN(C(=O)c2cc(-c3ccccn3)nc3ccc(Cl)cc23)CC1	69*	HIV RNase H inh-2=1
